Experimental data as given in the supplement of paper PMC6331611.
± gives the standard deviation of the averaged measurements. In all, about 1,600 compounds were measured (“normalized growth (OD600, IQM-normalized) in LPM”: median about 1, lowest 2% from about 0.014 on). Many of the other results were omitted from the sample, so the lowest values are more common in it than they were.

What follows are compounds tested on Salmonella enterica serovar Typhimurium SL1344 (assay: normalized growth (OD600, IQM-normalized) in LPM (fraction of plate interquartile mean); higher = more bacterial growth (less inhibition)). Details: LPM pH 5.8; 10 µM; 16 h.
Compound `CC(=O)[C@H]1CC[C@H]2[C@@H]3CC=C4C[C@@H](OC(=O)CCC(=O)O)CC[C@]4(C)[C@H]3CC[C@]12C` has a normalized growth of 1.02 ± 0.027.
Compound `C[C@H]1O[C@H](O[C@H]2[C@H](O)[C@@H](O)[C@@H](O[C@H]3[C@H](O)[C@@H](O)C(O)O[C@@H]3CO)O[C@@H]2CO)[C@H](O)[C@@H](O)[C@@H]1N[C@H]1C=C(CO)[C@@H](O)[C@H](O)[C@H]1O` (some centres not stated) has a normalized growth of 1.07 ± 0.011.
In the case of `OC[C@H]1O[C@@H](O[C@H]2[C@H](O)[C@@H](O)C(O)O[C@@H]2CO)[C@H](O)[C@@H](O)[C@H]1O` (some centres not stated), the normalized growth is reported as 1.14 ± 0.057.
`CC=CC1=C(C(=O)O)N2C(=O)[C@@H](NC(=O)[C@H](N)c3ccc(O)cc3)[C@H]2SC1` showed a normalized growth of 1.04 ± 0.032.
`Cc1oc(=O)oc1CN1CCN(c2cc3c(cc2F)c(=O)c(C(=O)O)c2n3C(C)S2)CC1` (configuration not stated) gave a normalized growth of 0.00846 ± 7.6e-05.
`CC(=O)Oc1cccc(C)c1` [meta-CRESYL ACETATE] showed a normalized growth of 0.995 ± 0.048.
`C=NC(C(=O)NC1C(=O)N2C1SC(C)(C)C2C(=O)O)c1ccccc1` (configuration not stated) showed a normalized growth of 0.913 ± 0.058.
In the case of `Cl.N=C(N)NCCC[C@H](N)C(=O)O`, the normalized growth is reported as 1 ± 0.042.
`COC(=O)Nc1nc2cc(Sc3ccccc3)ccc2[nH]1` was tested, and the normalized growth was 0.987 ± 0.024.
`CC(=O)NCCCS(=O)(=O)O` gave a normalized growth of 0.949 ± 0.11.
With `CO/N=C1\CN(c2nc3c(cc2F)c(=O)c(C(=O)O)cn3C2CC2)CC1CN` (configuration not stated) the normalized growth was 0.0206 ± 0.00035.
Work on `O=C1c2c(O)cccc2C([C@@H]2O[C@H](CO)[C@@H](O)[C@H](O)[C@H]2O)c2cc(CO)cc(O)c21` (some centres not stated) yielded a normalized growth of 1 ± 0.043.
`Cc1cc(C)cc(OCC2CNC(=O)O2)c1` (configuration not stated) showed a normalized growth of 1.02 ± 0.03.
Work on `CCCc1nc(C(C)(C)O)c(C(=O)OCc2oc(=O)oc2C)n1Cc1ccc(-c2ccccc2-c2nnn[nH]2)cc1` yielded a normalized growth of 1.005 ± 0.0069.
For `C=C(C)[C@H]1CC=C(C)CC1`, the normalized growth was 0.978 ± 0.024.
For `COc1ccc(CN(CCN(C)C)c2ncccn2)cc1`, the normalized growth was 1.11 ± 0.038.
`CC1CCc2c(N3CCC(O)CC3)c(F)cc3c(=O)c(C(=O)O)cn1c23` (configuration not stated) showed a normalized growth of 0.0179 ± 0.013.
With `CC(=O)OCC(=O)[C@@]1(O)CC[C@H]2[C@@H]3CCC4=CC(=O)C=C[C@]4(C)[C@@]3(Cl)[C@@H](Cl)C[C@@]21C` the normalized growth was 0.894 ± 0.024.
`S=C1SCN(Cc2ccccc2)CN1Cc1ccccc1` gave a normalized growth of 1.11 ± 0.061.
Work on `C=C(NC(=O)C(=C)NC(=O)c1csc(C2=N[C@@H]3c4csc(n4)[C@H]4NC(=O)c5csc(n5)[C@H]([C@](C)(O)[C@@H](C)O)NC(=O)[C@H]5CSC(=N5)/C(=C/C)NC(=O)[C@H]([C@@H](C)O)NC(=O)c5csc(n5)[C@]3(CC2)NC(=O)[C@H](C)NC(=O)C(=C)NC(=O)[C@H](C)NC(=O)[C@H]([C@@H](C)CC)N[C@@H]2C=Cc3c([C@H](C)O)cc(nc3[C@H]2O)C(=O)O[C@@H]4C)n1)C(N)=O` yielded a normalized growth of 1 ± 0.09.
For `Nc1ccn([C@@H]2O[C@H](CO)[C@@H](O)[C@@H]2O)c(=O)n1`, the normalized growth was 1.01 ± 0.067.
Compound `CCC1=C(C)CN(C(=O)NCCc2ccc(S(=O)(=O)NC(=O)N[C@H]3CC[C@H](C)CC3)cc2)C1=O` has a normalized growth of 0.926 ± 0.053.
For `CC(=O)Nc1ccc(OC(C)=O)cc1`, the normalized growth was 1.05 ± 0.08.
With `CC1(C)S[C@@H]2[C@H](N3C(=O)[C@@H](c4ccccc4)NC3(C)C)C(=O)N2[C@H]1C(=O)O` the normalized growth was 0.976 ± 0.053.
Compound `CCOC(=O)c1ccc(O)cc1` has a normalized growth of 1.02 ± 0.045.
Compound `COc1ccc2cc1Oc1ccc(cc1)C[C@H]1c3c(cc4c(c3Oc3cc5c(cc3OC)CCN(C)[C@@H]5C2)OCO4)CCN1C` has a normalized growth of 0.938 ± 0.024.
With `CN1CCN(c2c(F)cc3c(=O)c(C(=O)O)cn4c3c2SCC4)CC1` the normalized growth was 0.02519 ± 0.00023.
`CO[C@H]1/C=C/O[C@@]2(C)Oc3c(C)c(O)c4c(O)c(c(/C=N/N5CCN(C)CC5)c(O)c4c3C2=O)NC(=O)/C(C)=C\C=C\[C@H](C)[C@H](O)[C@@H](C)[C@@H](O)[C@@H](C)[C@H](OC(C)=O)[C@@H]1C` showed a normalized growth of 0.0102 ± 0.00021.
`Nc1ncnc(Nc2ccc(Cl)cc2)n1` showed a normalized growth of 0.999 ± 0.071.
`CN(C)[C@@H]1C(O)=C(C(N)=O)C(=O)[C@@]2(O)C(O)=C3C(=O)c4c(O)ccc(Cl)c4[C@@H](O)[C@H]3C[C@@H]12` showed a normalized growth of 0.00865 ± 0.00039.
`Cc1cccc(C)c1NC(=O)c1ccccc1C(=O)O` was tested, and the normalized growth was 1.15 ± 0.12.
`C[C@@H]1CC2C3C[C@H](F)C4=CC(=O)C=C[C@]4(C)[C@@]3(F)[C@@H](O)C[C@]2(C)[C@@]1(O)C(=O)COC(=O)C(C)(C)C` (some centres not stated) showed a normalized growth of 1.04 ± 0.12.
`Nc1cc(C(Cl)=C(Cl)Cl)c(S(N)(=O)=O)cc1S(N)(=O)=O` showed a normalized growth of 1.01 ± 0.036.
Compound `CCCc1nc(C)c2c(O)nc(-c3cc(S(=O)(=O)N4CCN(CC)CC4)ccc3OCC)nn12` has a normalized growth of 1.02 ± 0.053.
Work on `O=C(O)CN(CCN(CC(=O)O)CC(=O)O)CC(=O)O.[Na+].[Na+].[Na+]` yielded a normalized growth of 0.0403 ± 0.013.
For `CC(=O)OCC[N+](C)(C)C`, the normalized growth was 1.05 ± 0.023.
`O=C1C(CC[S+]([O-])c2ccccc2)C(=O)N(c2ccccc2)N1c1ccccc1` (configuration not stated) was tested, and the normalized growth was 1.097 ± 0.0059.
